Hit rate of the full screen: of about 24,000 compounds, about 150 (0.62%) were called active.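 Rule for the calls: active = fluorescence ratio above 2.44, which is 1 plus 3 SD of all ratios; inconclusive = signal too bright to measure linearly, ratio around 10 or more; inactive = fluorescence ratio below 2.44.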 The full list was thinned out, with actives kept by preference.
test: compound autofluorescence on Jurkat cells, primary screen, artefact control for VLA-4 allosteric ligand project, cell-based, flow cytometry (AID 576); settings: stronger effect = higher value, 1 = vehicle-only cell background;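 note: green fluorescence of cells measured with 488 nm excitation and 530 nm emission; tested at 10 µM compound in the well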

Fluorescence ratio, active:
CC(C)(C)NC(=O)Cn1nnc(-c2ccccc2Cl)n1 3.61

Fluorescence ratio, inactive:
Cn1cccc1C1(C(F)(F)F)NCCNC1=O (configuration not stated) 1.07
O=C(O)CCN1C(=O)CC2(CCCCC2)C1=O 1
CC1(C)Oc2ccc3ccc(=O)oc3c2/C(=C/NCCO)C1=O 1.15
O=C(c1ccco1)N1CCN(C(=O)C2CC(c3ccc(F)cc3)=NO2)CC1 (configuration not stated) 1.01
CCOC(=O)C1CCN(C(=O)C2CCN(S(=O)(=O)CC)CC2)CC1 1.02
Cc1noc(C)c1CSc1nc2cc(S(=O)(=O)N3CCOCC3)ccc2o1 1.05
CCOC(=O)C1CCN(C(=O)CC2C(=O)N(Cc3ccccc3)C(C)c3nc4ccccc4n32)CC1 (configuration not stated) 1.02
CC1CSc2nnc(CCc3ccccc3)n21 (configuration not stated) 1
CCC(C)n1[nH]c(=O)c2c(C)cc(C)nc21 (configuration not stated) 1.05
COCCn1c(=O)[nH]c2cc(C(=O)NCc3cccnc3)ccc2c1=O 1.03
COCCOC(=O)C1=C(C)NC(=O)CC1c1cc2c(cc1Br)OCO2 (configuration not stated) 0.99
CCN(CC)CCNC(=O)C1c2ccccc2C(=O)N(C)C1c1cn(C)c2ccccc12 (configuration not stated) 1.11
CC(C)NC(=O)CCCn1c(=S)[nH]c2cc3c(cc2c1=O)OCO3 1.14
CCC(C)NC(=O)C1CCC(=O)N1Cc1ccc(C)cc1 (configuration not stated) 0.99
CC(=O)c1c(N2CCOCC2)nc(=S)n(Cc2ccccc2)c1C 1.3
CCOc1ccc(-c2nnc3ccc(SC)nn23)cc1 0.96
COCCNC(=O)CN1C(=O)CSc2ncccc21 1.05
O=C(NCc1ccco1)c1cccn2c(=O)c3cc(Br)ccc3nc12 1
Cc1cccc(N2CCN(S(=O)(=O)c3ccc4c(c3)c(=O)n(C)c(=O)n4C)CC2C)c1 (configuration not stated) 1.11
CCn1c(CSc2ncccn2)nnc1SCC(=O)N1c2ccccc2CC1C (configuration not stated) 1
O=c1c2ccccc2[nH]c(=S)n1CCN1CCC(=C(c2ccc(F)cc2)c2ccc(F)cc2)CC1 1.02
Cc1cc(NC(=O)CSCc2nc(-c3cccc(Cl)c3)oc2C)no1 1.07
CCOC(=O)N1CCC(NC(=O)COc2cc(=O)n(C)c3ccccc23)CC1 0.98
COc1cc2c(cc1OC)C(c1ccc(C)o1)CC(=O)N2 (configuration not stated) 1
C=C1c2cc(CC)ccc2NC(=O)N1c1ccc(C)cc1 1.01
Cc1nc(SCC(=O)Nc2cc(C)on2)c2c3c(sc2n1)CCCC3 1.28
CC(c1cccnc1)N(CCN(C)C)C(=O)Nc1ccc(Cl)c(Cl)c1 (configuration not stated) 1.09
O=C(CN1CCN(c2ccccc2F)CC1)c1ccc2c(c1)OCO2 1.02
CS(=O)(=O)c1ccc2nc(NC(=O)C3C4C=CC(C4)C3C(=O)O)sc2c1 (configuration not stated) 1.05
CCN1CCCC1CNC(=O)Cn1cnc2ccc(S(=O)(=O)N3CCC(C)CC3)cc2c1=O (configuration not stated) 1.05
CCCCc1nc2c(=O)[nH]c3ccccc3c2o1 1.21
CCn1c(SCC(=O)Nc2ccccc2F)nc2c(c1=O)SC(C)C2 (configuration not stated) 0.98
Cc1ccc2c(c1)N(CCCC(=O)NCc1cccnc1)C(=O)CO2 1.05
CCCOc1ccc(C2c3c(oc4cc(C)c(C)cc4c3=O)C(=O)N2CCCN2CCOCC2)cc1 (configuration not stated) 0.94
Cc1ccc(C)c(NS(=O)(=O)c2cc(Br)cnc2N)c1 1.02
CCCCC(=O)N(c1ccc(OC)cc1)C1C=CS(=O)(=O)C1 (configuration not stated) 1.03
O=C(CN1CCOc2ccccc21)N1CCC(Cc2ccccc2)CC1 1.07
Cc1ccc(NC(=O)C2CCCN(S(=O)(=O)c3c(C)noc3C)C2)c(C)c1 (configuration not stated) 1.07
CC(=O)N(CC1CCCO1)C1(C(=O)NC2CCCC2)CCCCC1 (configuration not stated) 0.95
O=S(=O)(O)CCN1CCOCC1 1.09
Cc1ccc(NC(=O)NCC(c2cccnc2)N2CCOCC2)cc1 (configuration not stated) 0.96
CC(=O)Nc1ccc(NS(=O)(=O)c2cc(C)sc2C)cc1 2.14
O=C(NCCN1C(=O)C2C3C=CC(C3)C2C1=O)Nc1ccccn1 (configuration not stated) 0.86
O=C(Nn1cc(C(=O)N2CCN(c3ccccc3F)CC2)c2ccccc2c1=O)c1cnccn1 1.02
CCOC(=O)c1ccc(NC(=O)Cn2nnc(-c3ccc(C)cc3)n2)cc1 1.04
CCOC(=O)c1c(NC(=O)c2cccs2)sc(C)c1C 1.07
O=c1[nH][nH]c(=O)c2cc(N3CCCC3)ccc12 1.01
O=C(NCc1ccc2c(c1)OCO2)c1cc2c(s1)CS(=O)(=O)C2 1.08
Cc1cc(N2C(=O)c3ccc(C(=O)NCc4ccccc4)cc3C2=O)no1 1.09
Cc1ccc(-c2ccc(=O)n(CC(=O)NCCCN3CCCCC3)n2)cc1 1.06
c1cc(-c2nn[nH]n2)ccc1CN1CCCCC1 1.02
Cc1c(C(=O)NCCN2CCOCC2)sc2nc(-c3ccc(F)cc3)cn12 1.22
COc1cccc(Nc2nnc(SCC(=O)N3CC(C)OC(C)C3)s2)c1 (configuration not stated) 1.02
Cc1nc2c(-c3ccc(F)cc3)c(C)nn2c(C)c1CCC(=O)N1CCN(c2ccccn2)CC1 1.23
COC(=O)C1=C(C)Nc2ncnn2C1c1ccco1 (configuration not stated) 1.02
CN1CCCc2cc(C#N)c(=O)[nH]c21 1
Cc1cccc(NC(=O)C2CCN(S(=O)(=O)c3cccc4cccnc34)CC2)c1 1.03
O=C(CC1Oc2ccccc2NC1=O)NCCCN1CCN(Cc2ccccc2)CC1 (configuration not stated) 1.05
CC(C)C(=O)Nc1c(C(=O)c2ccc(F)cc2)oc2ccccc12 0.99
Cc1cccn2c(=O)c3cc(C(=O)N4COCC4(C)C)n(C)c3nc12 1.08
CCOC(=O)c1sc(=S)n2c1[nH]c(=O)c1ccc(C(=O)OC)cc12 1.2
CCN(CC)CCCNC(=O)c1cc(-c2cccc(Cl)c2)on1 1.16
COc1ccc(C2CC(c3ccccc3)Nc3ncnn32)cc1 (configuration not stated) 1.19
CCOC(=O)N1CCN(S(=O)(=O)c2cc3c(cc2C)NC(=O)CO3)CC1 1.09
N#CC1=C(N)Oc2cc(O)ccc2C1C1CCCCC1 (configuration not stated) 1.18
CCCCN(C)Cc1c(C)[nH]c2ccc(Cl)cc2c1=O 1.01
CCOc1ccc(CNC(=O)C2CC(=O)N(C3CCCC3)C2)cc1OC (configuration not stated) 0.92
O=C(Nc1ccccc1C(=O)N1CCOCC1)C1CCC(=O)N1C1CCCC1 (configuration not stated) 1.04
ON=C1/C(=N\O)CC2(C/C1=N/O)OCCO2 1.11
CC(=O)Nc1ccc(S(=O)(=O)Nc2nc3n(n2)C(c2ccccc2)CC(=O)N3)cc1 (configuration not stated) 1.06
Cc1cc(C)c2c(n1)nn1c(N3CCN(c4cccc(Cl)c4)CC3)cc(C)nc21 1.1
CCOc1nc(OCC)nc(-n2cc(-c3ccccc3)nn2)n1 1.08
c1cnn(-c2cc(N3CCOCC3)ncn2)c1 1.1
Cc1ccc(S(=O)(=O)NCCN2CCOCC2)cc1C 1.05
N#Cc1ccc(COC(=O)Cn2nnc(-c3ccccc3)n2)cc1 1.04
CCOC(=O)C1CCCN(C(=O)c2sc3nc(C)nc(N4CCOCC4)c3c2C)C1 (configuration not stated) 1.03
CCOc1ccc(Cn2nnc(C(=O)NCc3ccccc3)c2N)cc1 1.02
COC(=O)C1=C(C)OC(N)=C(C#N)C1c1cc(OC)ccc1OC (configuration not stated) 1.05
COc1ccccc1-n1cnc2cc(C(=O)NCC3CCCO3)ccc21 (configuration not stated) 1.03
COc1ccccc1CNC(=O)Cn1cc2c(n1)CCCC2 1.04
Cc1c(C(=O)Nc2ccccc2Cl)oc2ccc(S(=O)(=O)N3CCC4(CC3)OCCO4)cc12 0.97
Cc1ccc(CNC(=O)CN2CCN(Cc3ccc(Cl)cc3)C2=O)cc1 1.03
CCOc1ccc(N(CC(=O)OC)S(=O)(=O)c2c(C)noc2C)cc1 1.04
CCC(=O)N1c2ccc(S(=O)(=O)CCC(=O)N3CCN(c4ccccc4)CC3)cc2CC1C (configuration not stated) 1.09
CCCNC(=O)C1CC(=O)N(c2ccc(OCC(=O)Nc3cccc(C)c3C)cc2)C1 (configuration not stated) 1.03
COc1ccc(N2C(=O)CCC(C(=O)N(C)C3CCCCC3)C2c2ccc(OC)c(OC)c2)cc1 (configuration not stated) 0.98
Cc1ccc(-n2nc3c(c2NC(=O)c2ccc4c(c2)OCO4)CSC3)c(C)c1 0.97
CCOC(=O)C1CCN(C(=O)C2CCN(S(=O)(=O)N3CCCC3)CC2)CC1 0.96
COCCNC(=O)c1snc2ccc(Cl)cc12 1
Cc1nc2sc(C(c3ccco3)N3CCC4(CC3)OCCO4)c(O)n2n1 (configuration not stated) 1.05
CCOC(=O)N1CCN(CC(=O)c2ccc3c(c2)CCN3)CC1 0.99
Cc1ccc(S(=O)(=O)NCc2csc(C)n2)c(C)c1 0.95
O=C(Cn1nc(Cc2cccnc2)c2ccccc2c1=O)NCC1CCCO1 (configuration not stated) 1.02
COc1cccc(NC(=O)C2CCCN2C(=O)OCc2ccccc2)c1 (configuration not stated) 1.04
COc1ccc(C(CC(=O)O)NC(=O)Cc2ccccc2)cc1 (configuration not stated) 0.92
COCCN1Cc2cccc(C(=O)Nc3ccccc3OC)c2C1=O 1.02
COc1ccc(N2C(=O)CCC(C(=O)Nc3ccccn3)C2c2ccc(OC)c(OC)c2)cc1 (configuration not stated) 1.01
COc1ccc(C2C(C(=O)N3CCN(c4ccc(OC)cc4)CC3)c3ccccc3C(=O)N2C)cc1 (configuration not stated) 1.1
COCCn1c(-c2ccc(OC)c(OC)c2)nc2ccccc21 1.05
CCOc1ccccc1NC(=O)C1CCN(S(=O)(=O)c2c(C)nn(C)c2C)CC1 1.02
CCCOc1ccc(-c2nc(N)n[nH]2)cc1 1.01
O=C(Cn1cc2c(n1)CCCCC2)NCCN1CCOCC1 0.97
O=C(O)CSCNC(=O)CC12CC3CC(CC(C3)C1)C2 0.77
Cn1c(=O)[nH]c(=O)c2c1nc(CN(Cc1ccccc1)Cc1ccccc1)n2CCN1CCOCC1 1.16
COCCCNC(=O)CCc1nc2cccnc2n1Cc1ccc(OC)cc1 1.04
CCOC(=O)CSc1nnc(CNC(=O)c2cccs2)n1-c1ccccc1 1.06
CCN1CCN(c2ncnc3c2oc2nc(C)c4c(c23)CC(C)(C)OC4)CC1 0.92
Cc1ccc(S(=O)(=O)NCc2cn3ccsc3n2)c(C)c1 1.07
O=C(NCc1ccco1)C1CCCN(S(=O)(=O)c2cccc3nonc23)C1 (configuration not stated) 1.11
COCCOC(=O)C1=C(C)N=c2s/c(=C\c3cccs3)c(=O)n2C1c1cccs1 (configuration not stated) 1.11
Cc1cc(NC(=O)CN2CCC(O)(c3cccc(F)c3)CC2)no1 1.02
